# This excerpt belongs to a sample that is enriched for the strongest signals.
# B1: Intelectin 1 (Homo sapiens), Q8WWA0 (protein)
# chain: MNQLSFLLFLIATTRGWSTDEANTYFKEWTCSSSPSLPRSCKEIKDECPSAFDGLYFLRTENGVIYQTFCDMTSGGGGWTLVASVHENDMRGKCTVGDRWSSQQGSKAVYPEGDGNWANYNTFGSAEAATSDDYKNPGYYDIQAKDLGIWHVPNKSPMQHWRNSSLLRYRTDTGFLQTLGHNLFGIYQKYPVKYGEGKCWTDNGPVIPVVYDFGDAQKTASYYSPYGQREFTAGFVQFRVFNNERAANALCAGMRVTGCNTEHHCIGGGGYFPEASPQQCGDFSGFDWSGYGTHVGYSSSREITEAAVLLFYR
# What was measured:
# Assay in all cases: glycan array binding signal (z-score within array); higher = stronger binding
# Conditions in all cases: glycan notation: IUPAC condensed, linker removed
# [1] = target: Fuc(a1-2)Gal
# Method in brief: (§1)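 Glycan array data came from 3228 arrays in the Consortium for Functional Glycomics database, and only arrays with an available protein sequence were kept. Glycan names were put into IUPAC-condensed notation, and columns mapping to the same glycan were averaged. The binding signal is a within-array Z-score, averaged across arrays of one protein sequence run at different concentrations or buffers and across linkers. A negative Z-score can be read as non-binding.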
# [2] = target: Fuc(a1-2)Gal(b1-3)GalNAc
# Method in brief: as §1
# [3] = target: Fuc(a1-2)Gal(b1-3)GalNAc(b1-3)Gal(a1-4)Gal(b1-4)Glc
# Method in brief: as §1
# [4] = target: Fuc(a1-2)Gal(b1-3)GlcNAc
# Method in brief: as §1
# [5] = target: Fuc(a1-2)Gal(b1-3)GlcNAc(b1-3)GalNAc
# Method in brief: as §1
# [6] = target: Fuc(a1-2)Gal(b1-3)GlcNAc(b1-3)[Neu5Ac(a2-6)Gal(b1-4)GlcNAc(b1-6)]Gal(b1-4)Glc
# Method in brief: as §1
# [7] = target: Fuc(a1-2)[Gal(a1-3)]Gal(b1-4)[Fuc(a1-3)]GlcNAc(b1-3)GalNAc
# Method in brief: as §1
# [8] = target: Fuc(a1-2)[GalNAc(a1-3)]Gal(b1-3)GlcNAc(b1-2)Man(a1-3)[Fuc(a1-2)[GalNAc(a1-3)]Gal(b1-3)GlcNAc(b1-2)Man(a1-6)]Man(b1-4)GlcNAc(b1-4)[Fuc(a1-6)]GlcNAc
# Method in brief: as §1
# [9] = target: Fuc(a1-2)[GalNAc(a1-3)]Gal(b1-4)GlcNAc(b1-3)Gal(b1-4)GlcNAc
# Method in brief: as §1
# [10] = target: Fuc(a1-3)[Gal(b1-4)]GlcNAc(b1-2)Man(a1-3)[Fuc(a1-3)[Gal(b1-4)]GlcNAc(b1-2)Man(a1-6)]Man(b1-4)GlcNAc(b1-4)[Fuc(a1-6)]GlcNAc
# Method in brief: as §1
# [11] = target: Gal(a1-3)GalNAc
# Method in brief: as §1
# [12] = target: Gal(b1-3)GalNAc(a1-3)[Fuc(a1-2)]Gal(b1-4)Glc
# Method in brief: as §1
# [13] = target: Gal(b1-3)GlcNAc(b1-6)Gal(b1-4)GlcNAc
# Method in brief: as §1
# [14] = target: Gal(b1-3)[Fuc(a1-4)]GlcNAc(b1-3)Gal(b1-4)GlcNAc
# Method in brief: as §1
# [15] = target: Gal(b1-3)[Neu5Ac(b2-6)]GalNAc
# Method in brief: as §1
# [16] = target: Gal(b1-4)GlcNAc(b1-3)Gal(b1-4)Glc
# Method in brief: as §1
# [17] = target: Gal6S(b1-3)GlcNAc6S
# Method in brief: as §1
# [18] = target: Gal6S(b1-4)Glc
# Method in brief: as §1
# [19] = target: GalNAc(b1-3)Gal
# Method in brief: as §1
# [20] = target: GalNAc(b1-3)Gal(a1-6)Gal(b1-4)Glc
# Method in brief: as §1
# [21] = target: GalNAc(b1-3)GalNAc
# Method in brief: as §1
# [22] = target: GalNAc(b1-4)GlcNAc(b1-2)Man(a1-3)[GalNAc(b1-4)GlcNAc(b1-2)Man(a1-6)]Man(b1-4)GlcNAc(b1-4)GlcNAc
# Method in brief: as §1
# [23] = target: Glc(a1-6)Glc(a1-6)Glc
# Method in brief: as §1
# [24] = target: GlcNAc(a1-4)Gal(b1-4)GlcNAc(b1-3)Gal(b1-4)GlcNAc
# Method in brief: as §1
# [25] = target: GlcNAc(a1-4)Gal(b1-4)GlcNAc(b1-3)Gal(b1-4)[Fuc(a1-3)]GlcNAc(b1-3)Gal(b1-4)[Fuc(a1-3)]GlcNAc
# Method in brief: as §1
# [26] = target: GlcNAc(b1-2)Man(a1-3)[GlcNAc(b1-2)Man(a1-6)]Man(b1-4)GlcNAc(b1-4)GlcNAc
# Method in brief: as §1
# [27] = target: GlcNAc(b1-2)[GlcNAc(b1-6)]Man(a1-6)[GlcNAc(b1-2)Man(a1-3)][GlcNAc(b1-4)]Man(b1-4)GlcNAc(b1-4)GlcNAc
# Method in brief: as §1
# [28] = target: Man(a1-2)Man(a1-2)Man(a1-3)Man
# Method in brief: as §1
# [29] = target: Man(a1-2)Man(a1-3)[Man(a1-2)Man(a1-6)]Man(a1-6)[Man(a1-2)Man(a1-2)Man(a1-3)]Man
# Method in brief: as §1
# [30] = target: Man(a1-3)[Man(a1-6)]Man(a1-6)[Man(a1-3)]Man(b1-4)GlcNAc(b1-4)GlcNAc
# Method in brief: as §1
# [31] = target: Neu5Ac(a2-3)Gal(b1-3)GlcNAc(b1-3)Gal(b1-4)GlcNAc
# Method in brief: as §1
# [32] = target: Neu5Ac(a2-3)Gal(b1-3)[Neu5Ac(a2-3)Gal(b1-4)]GlcNAc
# Method in brief: as §1
# [33] = target: Neu5Ac(a2-3)Gal(b1-3)[Neu5Ac(a2-6)]GalNAc
# Method in brief: as §1
# [34] = target: Neu5Ac(a2-3)Gal(b1-4)[Fuc(a1-3)]GlcNAc(b1-3)Gal
# Method in brief: as §1
# [35] = target: Neu5Ac(a2-8)Neu5Ac(a2-3)Gal(b1-4)Glc
# Method in brief: as §1
# [36] = target: Neu5Ac(a2-8)Neu5Ac(a2-3)[Gal(b1-3)GalNAc(b1-4)]Gal(b1-4)Glc
# Method in brief: as §1
# [37] = target: Neu5Gc(a2-6)GalNAc
# Method in brief: as §1
binder,measurement,setting,value
B1,glycan array binding signal (z-score),[1],2.53
same,glycan array binding signal (z-score),[2],-0.327
same,glycan array binding signal (z-score),[3],0.742
same,glycan array binding signal (z-score),[4],0.069
same,glycan array binding signal (z-score),[5],0.22
same,glycan array binding signal (z-score),[6],4.21
same,glycan array binding signal (z-score),[7],-0.244
same,glycan array binding signal (z-score),[8],1.21
same,glycan array binding signal (z-score),[9],-0.387
same,glycan array binding signal (z-score),[10],0.394
same,glycan array binding signal (z-score),[11],-0.41
same,glycan array binding signal (z-score),[12],0.06
same,glycan array binding signal (z-score),[13],0.042
same,glycan array binding signal (z-score),[14],1.33
same,glycan array binding signal (z-score),[15],2.22
same,glycan array binding signal (z-score),[16],0.614
same,glycan array binding signal (z-score),[17],1.05
same,glycan array binding signal (z-score),[18],-0.449
same,glycan array binding signal (z-score),[19],2.09
same,glycan array binding signal (z-score),[20],-0.442
same,glycan array binding signal (z-score),[21],-0.802
same,glycan array binding signal (z-score),[22],0.358
same,glycan array binding signal (z-score),[23],0.027
same,glycan array binding signal (z-score),[24],3.85
same,glycan array binding signal (z-score),[25],3.27
same,glycan array binding signal (z-score),[26],-0.457
same,glycan array binding signal (z-score),[27],0.148
same,glycan array binding signal (z-score),[28],1.53
same,glycan array binding signal (z-score),[29],-0.313
same,glycan array binding signal (z-score),[30],-0.432
same,glycan array binding signal (z-score),[31],0.545
same,glycan array binding signal (z-score),[32],-0.157
same,glycan array binding signal (z-score),[33],-0.094
same,glycan array binding signal (z-score),[34],-0.21
same,glycan array binding signal (z-score),[35],0.12
same,glycan array binding signal (z-score),[36],0.572
same,glycan array binding signal (z-score),[37],0.523

# Source: the supplement of paper PMC8728848
